Test results: PubChem BioAssay AID2314 (National Center for Advancing Translational Sciences (NCATS), 2010)
Among all 300,000 compounds or so, about 37,000 (12%) were called active. Rule as the data show it: active = max response mostly above about 13% (no sharp cut-off); inactive = mostly below about 14%. This excerpt belongs to a sample that is enriched for actives.

assay: Cycloheximide Counterscreen for Small Molecule Inhibitors of Shiga Toxin; conditions: cell reporter, cycloheximide protein synthesis inhibition counterscreen; active compounds read high; also: read at 38.3 µM for the half of the compounds with a filed dose; 0% is about no effect

Row | Structure (SMILES) | max response
1 | COc1ccc(C(=O)Nc2cccc(S(C)(=O)=O)c2)cc1 | -2.97% (inactive)
2 | Cc1ccc(SCc2c(C(=O)N/N=C/c3cccnc3)nnn2-c2nonc2N)cc1 | 2.02% (inactive)
3 | COc1ccc(CNC(=O)C2CC(c3ccc(C(F)(F)F)cc3)=NO2)cc1 (configuration not stated) | -0.982% (inactive)
4 | CCN1CCN(CC(=O)Nc2sc3c(c2C#N)CCC3)CC1 | 1.34% (inactive)
5 | COc1ccccc1N1CCN(C(=O)CCS(=O)(=O)c2ccc3c(c2)NC(=O)C(C)S3)CC1 (configuration not stated) | 18.6% (inactive)
6 | CSc1ncccc1C(=O)OCc1ccc(Br)cc1 | 36.2% (active)
7 | CCOC(=O)c1c(-c2ccc(C)cc2)csc1/N=C(\C)C1=C(O)c2ccccc2C1=O | 11.2% (active)
8 | O=C(Nc1cc(C(F)(F)F)ccc1Cl)c1cc2nc3c(c(C(F)(F)F)n2n1)CCCC3 | -1.76% (inactive)
9 | O=C(Nc1cccc2cccnc12)c1cccc(N2C(=O)CCC2=O)c1 | -3.63% (inactive)
10 | CCCCNC(=O)N(O)C1N(/N=C/c2ccc(N(C)C)cc2)C(=S)SC1(C)C (configuration not stated) | -1.87% (inactive)
11 | CC(C)(C)NC(=O)C(=O)NN=C1CCCCCCC1 | 17.4% (inactive)
12 | O=C(NNc1c2ccccc2nc2ccccc12)c1cc2ccccc2cc1O | -1.17% (inactive)
13 | CCCn1nnnc1NCc1ccc(CC)cc1 | 15.5% (inactive)
14 | CCC(C(=O)OCC(=O)Nc1ccc(C(=O)Nc2ccc(OC)cc2)cc1)c1ccccc1 (configuration not stated) | 11.5% (inactive)
15 | O=C(Cn1nc(CNc2ccc(Cl)cc2)[n+]2c1CCCCC2)c1ccc(Cl)cc1 | 11% (inactive)
16 | O=C(Nc1cccc(F)c1)[C@@H]1CCCN1 | -0.0627% (inactive)
17 | CCOC(=O)CSc1nc(N2CCOCC2)c2c(c1C#N)CC(C(C)C)OC2 (configuration not stated) | -2.94% (inactive)
18 | Oc1ccc(CN2CCN(c3ncccn3)CC2)cc1 | -3.1% (inactive)
19 | Cc1cc(=O)[nH]c(S)c1C#N | -1.97% (inactive)
20 | CCCN1CCN(C(=O)CCCNC(=O)c2ccc(Cl)cc2)CC1 | -2.8% (inactive)
21 | CC(C)N1C(=S)SC(C)(C)C1n1oc(=O)n(-c2ccc(Cl)c(Cl)c2)c1=O (configuration not stated) | -1.96% (inactive)

Row | Structure (SMILES) | max response
22 | Cc1cc(NC(=O)CCC(=O)N(Cc2ccccc2)C(C(=O)NC2CCCC2)c2ccc(C)o2)no1 (configuration not stated) | -2.01% (inactive)
23 | CNC(=O)COC(=O)c1cc(-c2ccc(OC)cc2)nc2ccccc12 | 10.9% (inactive)
24 | CN(C)c1nc(=Nc2cccc(Cl)c2)ss1 | 24.1% (active)
25 | CCN(c1ccccc1)S(=O)(=O)c1cc2c(cc1C)n(C)c(=O)c(=O)n2C | 1.1% (inactive)
26 | CCCCOC(=O)CCCc1ccc([N+](=O)[O-])cc1[N+](=O)[O-] | -1.18% (inactive)
27 | CCOc1cc(/C=C2\SC(N3CCCC(C)C3)=NC2=O)ccc1O (configuration not stated) | 36.5% (active)
28 | Cc1cc(CNC(=O)C2CCC(=O)N(CCc3ccc(Cl)cc3)C2)no1 (configuration not stated) | 0.258% (inactive)
29 | Cc1cc(F)ccc1N1CCC(N2CCN(C)C(CCO)C2)CC1 (configuration not stated) | -1.8% (inactive)
30 | CN(CCOc1ccccc1)C(=O)c1cc(COc2c(F)cccc2F)on1 | 15.4% (inactive)
31 | CC12CCC(C(=O)N(NC(=O)c3ccccc3O)C1=O)C2(C)C (configuration not stated) | 11.2% (active)
32 | CCC(Cc1ccccc1)NS(=O)(=O)c1ccc2c(c1)NC(=O)CS2 (configuration not stated) | 0.995% (inactive)
33 | OCCn1c(-c2ccccc2)csc1=Nc1ccccc1 | 38.9% (inactive)
34 | CCOc1ccc2[nH]c(=O)c(CN(CCCO)S(=O)(=O)c3ccc(F)cc3)cc2c1 | -6.67% (inactive)
35 | c1ccc(CCN2CN=C(Nc3nc4ccccc4o3)NC2)cc1 | 13.2% (inactive)
36 | Cc1onc(-c2ccccc2)c1C(=O)N1CCN(S(=O)(=O)c2ccccc2C(F)(F)F)CC1 | 10.2% (inactive)
37 | CCc1ccc(C(=O)NN=C2CCCCCC2)s1 | 33% (active)
38 | COC(=O)Cn1cc(/C=C/[N+](=O)[O-])c2ccccc21 | 0.349% (inactive)
39 | COc1cc(OC)c(C(=O)Nc2ccccc2-c2ccccc2)cc1OC | -1.49% (inactive)
40 | O=C(Nc1cccc(F)c1)c1coc(=O)c(Br)c1 | 22.1% (active)
41 | CC(=O)c1nn(-c2cccc(C(F)(F)F)c2)c(=O)[nH]c1=O | -1.16% (inactive)
42 | NS(=O)(=O)c1ccc(NC(=O)COC(=O)c2c3c(nc4ccccc24)/C(=C\c2ccc4c(c2)OCO4)CCC3)cc1 | 42.8% (active)

Row | Structure (SMILES) | max response
43 | COc1cc2c(cc1/C=C1/NC(=O)N(c3ccccc3)C1=O)OCO2 | 6.72% (inactive)
44 | COc1ccccc1-c1cc(C(=O)NCCCn2ccnc2)no1 | -1.18% (inactive)
45 | CCc1c(C)sc(NC(=O)/C=C/c2ccc3c(c2)OCO3)c1C(=O)OC | 16.3% (inactive)
46 | COCCN1C(=O)C(=O)/C(=C(/O)c2ccc(S(=O)(=O)N3CCCCC3)cc2)C1c1ccc(OC)c(OC)c1 (configuration not stated) | -1.21% (inactive)
47 | CCOc1cc(/C=N/Nc2cc(C)nc3ccc(C)cc23)ccc1O | 17.3% (active)
48 | COc1ccc(-c2nnc(SC(C)C#N)o2)cc1 (configuration not stated) | 27.2% (inactive)
49 | O=C(COc1ccc(Cl)cc1)Nc1ccccc1CO | 19.6% (active)
50 | CCN(CC)S(=O)(=O)c1cccc(C(=O)NCC(=O)OCC(=O)NCc2ccccc2)c1 | -1.61% (inactive)
51 | CCOC(=O)CNc1nc(Cl)nc(Nc2ccccc2)n1 | 45.2% (active)
52 | O=C1Nc2cc(Cl)c(Cl)cc2N(O)N1c1cc(Cl)cc(Cl)c1 | -2.32% (inactive)
53 | CC(C)(COC(=O)Nc1ccccc1)COC(=O)Nc1ccccc1 | 19% (active)
54 | Cn1c(SCC(=O)N2CCCC2)nnc1-c1ccc2c(c1)OCO2 | 18.9% (active)
55 | Cc1c(CC(=O)N2CCN(C(=O)C3COc4ccccc4O3)CC2)c(=O)oc2c(O)c(O)ccc12 (configuration not stated) | -3.9% (inactive)
56 | O=C(N/N=C/c1cccc(Br)c1)c1ccc(N2CCCC2=O)cc1 | -5.81% (inactive)
57 | CC1(C)SC2c3ccccc3C(=O)N2[C@@H]1C(=O)NCc1ccco1 (some centres not stated) | -2.7% (inactive)
58 | Cc1ccccc1N1C(=O)C(Oc2ccc(Cl)cc2)C1CNCC1CCCO1 (configuration not stated) | 0.428% (inactive)
59 | O=C(NC(=O)N1CCOCC1)c1ccccc1 | 4.39% (inactive)
60 | Cc1ccccc1C(=O)N1CCN(c2ccc(NC(=O)c3cccs3)cc2)CC1 | -1.82% (inactive)
61 | Cc1ccc(NC(=O)O/N=C/c2cccc([N+](=O)[O-])c2)cc1 | 40.6% (active)
62 | CCCNC(=O)COc1coc(CN2CCN(Cc3ccccc3)CC2)cc1=O | -5.17% (inactive)
